# Results as given in PubChem BioAssay (EPA / NIEHS).
# Inconclusive results are not listed. A structure can be active in one record and inactive in another. Activity calls are given as the source filed them. The calls were made as follows, unless noted: active = hit-call score of the fitted dose curve at least 0.9, where 1 is the maximum; inactive = score below 0.9.
# How the values were obtained:
# [1] = ATG_NRF2_ARE_CIS: Attagene CIS-FACTORIAL HepG2 Assay for human Nuclear Factor Erythroid 2 Related Factor 2 (NFR2) response to Antioxidant Response Elements (ARE) (AID 2282992); details: HepG2 Attagene ARE/NRF2 reporter, transcription factor activity; actives raise or lower the signal;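 as to AC50: reporter mRNA level measured by RT-PCR and capillary electrophoresis fluorescence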
# Summary of the method: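 Multiplexed reporter mRNA profiling in HepG2 after a 24 h chemical exposure. Curves fitted in both directions relative to DMSO negative control.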
# [2] = ATG_Oct_MLP_CIS: Attagene CIS-FACTORIAL HepG2 Assay for human Octamer-Binding Transcription Factor (Oct) (AID 2282993); details: HepG2 Attagene cis-factorial Oct reporter, mRNA; actives raise or lower the signal
# Summary of the method: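 After 24 h compound exposure, transfected HepG2 cells were lysed for total RNA; reporter-specific cDNA was PCR-amplified, fluorescently labelled and sized by capillary electrophoresis. Bidirectional curve fitting used DMSO as baseline.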
# [3] = target: Cellular tumor antigen p53 (Homo sapiens) (UniProt P04637); assay: ATG_p53_CIS: Attagene CIS-FACTORIAL HepG2 Assay for human p53 Transcription Factor (AID 2282994); details: HepG2 p53 cis-element reporter, Attagene mRNA; actives raise or lower the signal
# Summary of the method: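 Multiplexed reporter mRNA assay in human HepG2 liver cells; cis-regulated units report endogenous factor activity. Values come from bidirectional curve fitting against DMSO negative control after 24 h treatment.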
# [4] = BSK_3C_TissueFactor: BioMAP Diversity Plus: 3C Assay for Tissue Factor Biomarker Activity (AID 2282997); details: BioMAP 3C HUVEC, tissue factor biomarker readout; actives raise or lower the signal
# Summary of the method: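 Primary human umbilical vein endothelial cells in the 3C system were exposed to test chemical for 24 h, then Tissue Factor measured by ELISA. Activity was fitted bidirectionally against DMSO as negative control and baseline.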
# [5] = BSK_3C_uPAR: BioMAP Diversity Plus: 3C Assay for Urokinase-type plasminogen activator receptor (uPAR) Biomarker Activity (AID 2282998); details: BioMAP 3C HUVEC, uPAR biomarker ELISA; actives raise or lower the signal
# Summary of the method: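 Values derive from bidirectional curve fitting relative to DMSO, which served as baseline of activity. uPAR was measured by ELISA in human umbilical vein endothelial primary cultures 24 h after compound addition.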
# [6] = BSK_3C_VCAM1: BioMAP Diversity Plus: 3C Assay for Vascular cell adhesion molecule 1 (VCAM1) Biomarker Activity (AID 2282999); details: BioMAP 3C HUVEC, VCAM1 ELISA, cytokine-stimulated; actives raise or lower the signal
# Summary of the method: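 Human umbilical vein endothelial cells (3C system), biomarker read by ELISA 24 h after dosing; bidirectional fit against DMSO baseline. Cytotoxicity tracked by SRB total-protein staining in parallel cultures at biomarker time.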
# [7] = target: human Peroxisome Proliferator-activated Receptor alpha (PPARa), PPARA (gene 5465) (UniProt Q07869); assay: ATG_PPARa_TRANS: Attagene TRANS-FACTORIAL HepG2 Assay for human Peroxisome Proliferator-activated Receptor alpha (PPARa) (AID 2283001; active = hit-call score of the fitted dose curve at least 0.9, where 1 is the maximum)
# Summary of the method: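 HepG2 cells transiently transfected with multiplexed GAL4-UAS reporters driven by exogenous chimeric NR-Gal4 proteins; reporter mRNA measured after 24 h dosing. Read-out by RT-PCR, 6-FAM labelling, HpaI digestion and capillary electrophoresis; gain of signal versus DMSO.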
# [8] = target: human Peroxisome Proliferator-activated Receptor delta (PPARd), PPARD (gene 5467) (UniProt Q03181); assay: ATG_PPARd_TRANS: Attagene TRANS-FACTORIAL HepG2 Assay for human Peroxisome Proliferator-activated Receptor delta (PPARd) (AID 2283002; active = hit-call score of the fitted dose curve at least 0.9, where 1 is the maximum)
# Summary of the method: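 HepG2 cells transiently transfected with GAL4-UAS multiplexed reporter units driven by exogenous chimeric NR-GAL4 proteins; 24 h compound exposure. Reporter mRNA measured by RT-PCR, 6-FAM primer extension, HpaI digestion and capillary electrophoresis; gain of signal fitted relative to DMSO.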
# [9] = read-out: Intercellular Adhesion Molecule 1 (ICAM1), ICAM1 (gene 3383); assay: BSK_3C_ICAM1: BioMAP Diversity Plus: 3C Assay for Intercellular Adhesion Molecule 1 (ICAM1) Biomarker Activity (AID 2283003); details: primary human endothelial cells (HUVEC); actives raise or lower the signal
# Summary of the method: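 HUVEC primary cells stimulated under 3C conditions; ICAM1 measured by ELISA 24 h after compound dosing. Curves fitted bidirectionally against the DMSO baseline. Overt cytotoxicity checked by SRB staining of parallel cultures.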
# [10] = BSK_3C_Proliferation: Cell Proliferation Assessment in the BioMAP Diversity Plus: 3C Assay (AID 2283006); details: primary human endothelial cells (HUVEC);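 as to AC50: potency may reflect either rise or fall in cell number versus DMSO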
# Summary of the method: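 Subconfluent HUVEC (3C system) cultured with chemical; relative cell number read at 48 h by sulforhodamine B total-protein staining (0.1% SRB after 10% TCA fixation, 560 nm). Bidirectional fit relative to DMSO.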
# [11] = target: Nuclear receptor subfamily 1 group I member 2 (Homo sapiens) (UniProt O75469); assay: ATG_PXR_TRANS: Attagene TRANS-FACTORIAL HepG2 Assay for human Pregnane X Receptor (PXR) (AID 2283008; active = hit-call score of the fitted dose curve at least 0.9, where 1 is the maximum)
# Summary of the method: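 Measures mRNA induction of a GAL4-UAS-driven reporter in human HepG2 cells transiently expressing PXR fused to Gal4, following 24 h treatment. DMSO served as negative control and baseline.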
# [12] = target: human RAR-related Orphan Receptor gamma (RORg), RORC (gene 6097) (UniProt P51449); assay: ATG_RORg_TRANS: Attagene TRANS-FACTORIAL HepG2 Assay for human RAR-related Orphan Receptor gamma (RORg) (AID 2283011; active = hit-call score of the fitted dose curve at least 0.9, where 1 is the maximum)
# Summary of the method: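 Readout: reporter transcript induction (RT-PCR, fluorescent primer extension, capillary electrophoresis) after 24 h compound exposure of transiently transfected HepG2 cells carrying a RORg-Gal4 chimera and GAL4-UAS reporters; DMSO served as baseline, with increasing signal fitted.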
# [13] = BSK_4H_Eotaxin3: BioMAP Diversity Plus: 4H Assay for Eotaxin 3 Biomarker Activity (AID 2283000); details: primary human endothelial cells (HUVEC); actives raise or lower the signal;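 as to outcome: CCL26 protein level quantified by ELISA in parallel with SRB cytotoxicity check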
# Summary of the method: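 HUVEC, 24 h post-dose, ELISA for Eotaxin-3/CCL26. Gain or loss of signal fitted bidirectionally vs DMSO baseline.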
# [14] = target: Peroxisome proliferator-activated receptor gamma (Homo sapiens) (UniProt P37231); assay: ATG_PPARg_TRANS: Attagene TRANS-FACTORIAL HepG2 Assay for human Peroxisome Proliferator-activated Receptor-gamma (PPARg) (AID 2283007; active = hit-call score of the fitted dose curve at least 0.9, where 1 is the maximum)
# Summary of the method: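 Transient transfection of HepG2 with GAL4-UAS-driven reporter units; chemical dosing 24 h; total RNA → oligo(dT) RT → PCR with reporter primers → 6-FAM primer extension → HpaI digest 2 h 37 C → capillary electrophoresis. Positive direction vs DMSO.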
# [15] = target: human Retinoic Acid Receptor gamma (RARg), RARG (gene 5916) (UniProt P13631); assay: ATG_RARg_TRANS: Attagene TRANS-FACTORIAL HepG2 Assay for human Retinoic Acid Receptor gamma (RARg) (AID 2283009; active = hit-call score of the fitted dose curve at least 0.9, where 1 is the maximum)
# Summary of the method: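 HepG2 transiently transfected with GAL4-UAS reporter units and chimeric NR-Gal4 constructs; 24 h compound exposure. Reporter mRNA quantified by RT-PCR, FAM labeling, HpaI digestion and capillary electrophoresis; gain-of-signal versus DMSO.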
# [16] = target: Retinoic acid receptor RXR-alpha (Homo sapiens) (UniProt P19793); assay: ATG_RXRa_TRANS: Attagene TRANS-FACTORIAL HepG2 Assay for human Retinoid X Receptor alpha (RXRa) (AID 2283012; active = hit-call score of the fitted dose curve at least 0.9, where 1 is the maximum)
# Summary of the method: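 HepG2 cells transiently transfected with GAL4-UAS reporter units and chimeric RXRa-Gal4 protein, treated 24 h. Reporter mRNA measured by RT-PCR, fluorescent labelling, HpaI digestion and capillary electrophoresis. Induction fitted against DMSO.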
# [17] = target: human Retinoid X Receptor beta (RXRb), RXRB (gene 6257) (UniProt P28702); assay: ATG_RXRb_TRANS: Attagene TRANS-FACTORIAL HepG2 Assay for human Retinoid X Receptor beta (RXRb) (AID 2283013; active = hit-call score of the fitted dose curve at least 0.9, where 1 is the maximum)
# Summary of the method: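 HepG2 cells were transiently transfected with multiplexed GAL4-UAS reporters and a chimeric RXRb-Gal4 construct, then exposed for 24 h. Reporter mRNA was quantified by RT-PCR, FAM labeling, HpaI digestion and capillary electrophoresis; gain of signal was scored against DMSO.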
# [18] = target: Retinoic acid receptor alpha (Homo sapiens) (UniProt P10276); assay: ATG_RARa_TRANS: Attagene TRANS-FACTORIAL HepG2 Assay for human Retinoic Acid Receptor alpha (RARa) (AID 2283005; active = hit-call score of the fitted dose curve at least 0.9, where 1 is the maximum)
# Summary of the method: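 HepG2 transiently transfected with multiplex GAL4-UAS reporter units including a human RARa–GAL4 chimera; 24 h compound exposure. Reporter mRNA quantified by RT-PCR, 6-FAM labeling and capillary electrophoresis; gain of signal versus DMSO.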
# [19] = target: human Retinoic Acid Receptor beta (RARb), RARB (gene 5915) (UniProt P10826); assay: ATG_RARb_TRANS: Attagene TRANS-FACTORIAL HepG2 Assay for human Retinoic Acid Receptor beta (AID 2283004; active = hit-call score of the fitted dose curve at least 0.9, where 1 is the maximum)
# Summary of the method: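 HepG2 cells transiently transfected with multiplexed GAL4-UAS reporter units expressing chimeric NR–Gal4 fusions; 24 h compound exposure. Reporter mRNA quantified by RT-PCR, 6-FAM labelling, HpaI digestion and capillary electrophoresis; gain-of-signal fitted against DMSO baseline.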
# [20] = target: human RAR-related Orphan Receptor beta (RORb), RORB (gene 6096) (UniProt Q92753); assay: ATG_RORb_TRANS: Attagene TRANS-FACTORIAL HepG2 Assay for human RAR-related Orphan Receptor beta (RORb) (AID 2283010; active = hit-call score of the fitted dose curve at least 0.9, where 1 is the maximum)
# Summary of the method: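 HepG2 cells transiently transfected with GAL4-UAS reporter units expressing chimeric NR-Gal4 protein; reporter mRNA measured 24 h after dosing by RT-PCR, 6-FAM labelling and capillary electrophoresis. Gain-of-signal fitted relative to DMSO baseline.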
# Peroxisome proliferator-activated receptor gamma (Homo sapiens), sequence (P37231 whole entry, looked up, the tested form may be a part): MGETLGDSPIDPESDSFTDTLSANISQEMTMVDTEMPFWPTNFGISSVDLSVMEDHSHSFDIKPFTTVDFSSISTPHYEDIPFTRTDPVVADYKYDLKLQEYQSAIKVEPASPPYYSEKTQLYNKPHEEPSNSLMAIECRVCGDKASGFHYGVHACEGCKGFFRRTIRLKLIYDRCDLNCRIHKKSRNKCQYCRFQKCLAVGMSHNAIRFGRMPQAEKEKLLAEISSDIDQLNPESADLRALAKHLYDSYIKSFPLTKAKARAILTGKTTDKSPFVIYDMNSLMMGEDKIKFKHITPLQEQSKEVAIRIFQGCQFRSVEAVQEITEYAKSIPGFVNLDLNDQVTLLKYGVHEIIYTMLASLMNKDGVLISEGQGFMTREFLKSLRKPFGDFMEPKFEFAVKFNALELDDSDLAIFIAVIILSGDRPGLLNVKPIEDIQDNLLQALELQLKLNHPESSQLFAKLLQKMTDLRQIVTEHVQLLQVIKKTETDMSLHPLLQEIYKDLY
# human RAR-related Orphan Receptor gamma (RORg), RORC (gene 6097), sequence (P51449 whole entry, looked up, the tested form may be a part): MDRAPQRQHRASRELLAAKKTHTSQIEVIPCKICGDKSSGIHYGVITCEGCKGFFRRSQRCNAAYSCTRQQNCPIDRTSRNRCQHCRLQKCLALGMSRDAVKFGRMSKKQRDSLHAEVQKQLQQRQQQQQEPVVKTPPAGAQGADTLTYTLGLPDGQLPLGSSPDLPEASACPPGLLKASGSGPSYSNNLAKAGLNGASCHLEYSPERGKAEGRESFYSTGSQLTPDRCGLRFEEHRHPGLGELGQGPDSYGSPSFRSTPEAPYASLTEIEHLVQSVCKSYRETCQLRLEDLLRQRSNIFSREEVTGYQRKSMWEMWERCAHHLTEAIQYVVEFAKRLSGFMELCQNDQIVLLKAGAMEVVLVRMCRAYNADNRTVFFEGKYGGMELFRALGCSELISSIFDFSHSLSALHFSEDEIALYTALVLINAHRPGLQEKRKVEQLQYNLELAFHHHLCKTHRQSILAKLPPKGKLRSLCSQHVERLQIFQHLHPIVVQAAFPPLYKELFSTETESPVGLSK
# human Retinoid X Receptor beta (RXRb), RXRB (gene 6257), sequence (P28702 whole entry, looked up, the tested form may be a part): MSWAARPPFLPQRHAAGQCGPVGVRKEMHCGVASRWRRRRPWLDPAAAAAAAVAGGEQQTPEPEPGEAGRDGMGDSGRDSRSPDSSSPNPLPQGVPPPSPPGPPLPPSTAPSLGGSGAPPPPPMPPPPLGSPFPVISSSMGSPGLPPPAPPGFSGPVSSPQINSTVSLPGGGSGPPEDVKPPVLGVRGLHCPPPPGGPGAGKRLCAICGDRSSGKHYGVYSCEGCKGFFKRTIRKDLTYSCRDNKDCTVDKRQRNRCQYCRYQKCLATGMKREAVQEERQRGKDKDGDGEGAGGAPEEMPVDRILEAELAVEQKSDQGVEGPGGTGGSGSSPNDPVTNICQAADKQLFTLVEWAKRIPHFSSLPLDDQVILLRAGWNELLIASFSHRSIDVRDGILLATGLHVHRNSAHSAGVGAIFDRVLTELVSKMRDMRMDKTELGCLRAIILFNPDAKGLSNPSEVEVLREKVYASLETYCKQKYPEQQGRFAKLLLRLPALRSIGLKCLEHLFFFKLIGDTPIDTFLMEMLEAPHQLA
# human Peroxisome Proliferator-activated Receptor delta (PPARd), PPARD (gene 5467), sequence (Q03181 whole entry, looked up, the tested form may be a part): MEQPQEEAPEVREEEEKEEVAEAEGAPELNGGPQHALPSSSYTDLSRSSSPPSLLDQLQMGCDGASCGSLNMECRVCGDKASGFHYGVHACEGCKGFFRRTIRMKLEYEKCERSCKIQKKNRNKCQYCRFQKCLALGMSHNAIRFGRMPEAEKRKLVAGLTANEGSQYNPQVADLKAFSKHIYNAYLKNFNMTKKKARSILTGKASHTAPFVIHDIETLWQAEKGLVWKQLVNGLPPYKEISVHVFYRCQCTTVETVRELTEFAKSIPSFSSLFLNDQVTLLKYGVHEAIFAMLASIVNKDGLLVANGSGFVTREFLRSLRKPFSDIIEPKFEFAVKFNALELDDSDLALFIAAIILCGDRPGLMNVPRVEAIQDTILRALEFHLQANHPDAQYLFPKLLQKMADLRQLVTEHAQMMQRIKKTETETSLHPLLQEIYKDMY
# Nuclear receptor subfamily 1 group I member 2 (Homo sapiens), sequence (O75469 whole entry, looked up, the tested form may be a part): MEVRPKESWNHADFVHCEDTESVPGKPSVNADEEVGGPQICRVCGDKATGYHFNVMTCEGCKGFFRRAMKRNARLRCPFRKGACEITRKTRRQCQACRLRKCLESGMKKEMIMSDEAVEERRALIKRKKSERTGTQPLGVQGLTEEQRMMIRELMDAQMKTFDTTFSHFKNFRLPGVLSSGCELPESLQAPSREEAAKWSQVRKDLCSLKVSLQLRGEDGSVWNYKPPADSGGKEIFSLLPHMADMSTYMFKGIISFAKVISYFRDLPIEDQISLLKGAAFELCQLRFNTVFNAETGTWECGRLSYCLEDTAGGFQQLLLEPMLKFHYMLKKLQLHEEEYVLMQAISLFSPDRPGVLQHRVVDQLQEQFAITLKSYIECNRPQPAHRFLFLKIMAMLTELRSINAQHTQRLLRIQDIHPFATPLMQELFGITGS
# Retinoic acid receptor RXR-alpha (Homo sapiens), sequence (P19793 whole entry, looked up, the tested form may be a part): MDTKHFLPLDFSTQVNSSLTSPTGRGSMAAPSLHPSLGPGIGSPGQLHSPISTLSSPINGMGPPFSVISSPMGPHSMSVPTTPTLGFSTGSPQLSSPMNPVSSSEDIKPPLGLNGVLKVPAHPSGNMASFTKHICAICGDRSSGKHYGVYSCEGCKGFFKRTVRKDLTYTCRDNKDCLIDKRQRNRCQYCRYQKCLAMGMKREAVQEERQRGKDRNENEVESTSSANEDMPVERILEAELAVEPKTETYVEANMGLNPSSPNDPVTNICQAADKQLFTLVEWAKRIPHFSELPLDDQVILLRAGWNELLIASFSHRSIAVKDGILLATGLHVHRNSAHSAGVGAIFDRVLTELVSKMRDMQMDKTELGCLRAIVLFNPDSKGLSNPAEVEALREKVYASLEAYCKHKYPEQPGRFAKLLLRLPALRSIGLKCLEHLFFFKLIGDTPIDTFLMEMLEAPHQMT
# Cellular tumor antigen p53 (Homo sapiens), sequence (P04637 whole entry, looked up): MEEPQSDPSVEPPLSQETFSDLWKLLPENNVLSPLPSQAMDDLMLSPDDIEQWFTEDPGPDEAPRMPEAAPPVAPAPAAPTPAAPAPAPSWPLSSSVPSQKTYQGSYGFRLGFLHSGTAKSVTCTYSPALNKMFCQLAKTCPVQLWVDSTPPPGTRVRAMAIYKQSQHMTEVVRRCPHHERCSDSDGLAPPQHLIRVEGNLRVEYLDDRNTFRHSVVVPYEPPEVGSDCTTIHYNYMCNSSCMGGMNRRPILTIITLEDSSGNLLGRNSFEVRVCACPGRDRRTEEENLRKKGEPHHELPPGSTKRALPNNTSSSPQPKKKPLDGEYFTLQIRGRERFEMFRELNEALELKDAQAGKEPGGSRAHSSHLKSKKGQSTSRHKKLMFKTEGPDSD
# human Retinoic Acid Receptor gamma (RARg), RARG (gene 5916), sequence (P13631 whole entry, looked up, the tested form may be a part): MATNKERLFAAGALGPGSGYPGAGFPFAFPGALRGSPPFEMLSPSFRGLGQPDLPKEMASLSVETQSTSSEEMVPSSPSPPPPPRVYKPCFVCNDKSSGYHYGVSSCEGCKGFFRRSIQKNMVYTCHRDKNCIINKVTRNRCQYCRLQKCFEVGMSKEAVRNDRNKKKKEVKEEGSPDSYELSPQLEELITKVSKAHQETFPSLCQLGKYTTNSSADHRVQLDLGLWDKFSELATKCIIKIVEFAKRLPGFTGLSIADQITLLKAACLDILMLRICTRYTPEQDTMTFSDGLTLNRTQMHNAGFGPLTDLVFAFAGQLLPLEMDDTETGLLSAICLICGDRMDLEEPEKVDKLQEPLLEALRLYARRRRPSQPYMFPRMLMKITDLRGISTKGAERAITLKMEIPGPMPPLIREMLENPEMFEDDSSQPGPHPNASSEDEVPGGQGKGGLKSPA
# human Peroxisome Proliferator-activated Receptor alpha (PPARa), PPARA (gene 5465), sequence (Q07869 whole entry, looked up, the tested form may be a part): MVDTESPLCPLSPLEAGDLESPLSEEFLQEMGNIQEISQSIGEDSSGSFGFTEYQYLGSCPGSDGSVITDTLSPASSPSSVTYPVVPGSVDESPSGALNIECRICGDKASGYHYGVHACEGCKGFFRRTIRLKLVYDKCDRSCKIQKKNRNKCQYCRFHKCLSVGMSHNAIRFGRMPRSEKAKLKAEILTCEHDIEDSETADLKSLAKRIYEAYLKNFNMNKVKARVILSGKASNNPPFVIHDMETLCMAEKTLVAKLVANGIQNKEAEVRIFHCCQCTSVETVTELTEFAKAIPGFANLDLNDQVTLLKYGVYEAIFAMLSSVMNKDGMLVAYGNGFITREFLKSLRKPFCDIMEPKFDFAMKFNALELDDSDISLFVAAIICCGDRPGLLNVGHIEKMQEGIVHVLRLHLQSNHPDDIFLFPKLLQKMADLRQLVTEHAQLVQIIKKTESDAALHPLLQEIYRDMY
# human Retinoic Acid Receptor beta (RARb), RARB (gene 5915), sequence (P10826 whole entry, looked up, the tested form may be a part): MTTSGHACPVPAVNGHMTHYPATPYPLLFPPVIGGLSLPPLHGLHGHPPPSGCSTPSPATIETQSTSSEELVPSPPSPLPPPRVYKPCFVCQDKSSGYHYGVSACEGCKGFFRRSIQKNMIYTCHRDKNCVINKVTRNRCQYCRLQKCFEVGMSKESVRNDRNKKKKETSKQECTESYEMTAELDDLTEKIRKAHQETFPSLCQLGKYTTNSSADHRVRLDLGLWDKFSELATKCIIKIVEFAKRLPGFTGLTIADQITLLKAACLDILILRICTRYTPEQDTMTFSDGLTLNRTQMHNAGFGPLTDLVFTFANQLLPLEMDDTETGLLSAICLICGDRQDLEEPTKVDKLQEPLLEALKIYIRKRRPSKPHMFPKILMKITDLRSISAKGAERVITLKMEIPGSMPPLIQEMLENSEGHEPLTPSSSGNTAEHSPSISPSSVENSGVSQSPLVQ
compound,measurement,setting,value
CCCCOC(=O)COC(=O)c1ccccc1C(=O)OCCCC,outcome,[1],inactive
same,outcome,[2],inactive
same,outcome,[3],inactive
same,outcome,[4],inactive
same,outcome,[5],inactive
same,outcome,[6],inactive
same,outcome,[7],inactive
same,outcome,[8],inactive
same,outcome,[9],inactive
same,AC50,[10],26.1 µM (active)
same,outcome,[10],inactive
same,AC50,[11],27.4 µM (active)
same,outcome,[12],inactive
Cc1cccc(OP(=O)(Oc2cccc(C)c2)Oc2cccc(C)c2)c1,AC50,[1],21.9 µM (active)
same,outcome,[2],inactive
same,outcome,[3],inactive
same,outcome,[4],inactive
same,outcome,[5],inactive
same,outcome,[6],inactive
same,outcome,[13],inactive
same,outcome,[8],inactive
same,outcome,[9],inactive
same,AC50,[10],8.53 µM (active)
same,AC50,[11],0.521 µM (active)
Cc1cc(C(C)(C)c2ccc(O)c(C)c2)ccc1O,AC50,[1],11.7 µM (active)
same,AC50,[2],34.8 µM (active)
same,AC50,[3],33.7 µM (active)
same,AC50,[4],13.6 µM (active)
same,AC50,[5],10 µM (active)
same,outcome,[8],inactive
same,outcome,[9],inactive
same,AC50,[10],14.3 µM (active)
same,AC50,[14],5.48 µM (active)
same,AC50,[11],3.26 µM (active)
same,outcome,[15],inactive
same,outcome,[12],inactive
same,outcome,[16],inactive
O=[N+]([O-])c1ccc(Nc2ccccc2)cc1,outcome,[1],inactive
same,outcome,[2],inactive
same,outcome,[3],inactive
same,outcome,[4],inactive
same,outcome,[5],inactive
same,outcome,[13],inactive
same,outcome,[7],inactive
same,outcome,[9],inactive
same,outcome,[10],inactive
same,AC50,[11],12.3 µM (active)
same,outcome,[16],inactive
same,AC50,[17],12.1 µM (active)
Cc1c([N+](=O)[O-])c(C)c([N+](=O)[O-])c(C(C)(C)C)c1[N+](=O)[O-],outcome,[1],inactive
same,outcome,[2],inactive
same,outcome,[3],inactive
same,outcome,[4],inactive
same,AC50,[13],28.2 µM (active)
same,AC50,[9],20 µM (active)
same,outcome,[18],inactive
same,AC50,[10],26.8 µM (active)
same,AC50,[11],2.05 µM (active)
same,outcome,[15],inactive
same,AC50,[16],9.15 µM (active)
same,AC50,[17],1.12 µM (active)
CC(C)(COCC1CO1)COCC1CO1 (configuration not stated),AC50,[1],49.8 µM (active)
same,outcome,[2],inactive
same,outcome,[3],inactive
same,AC50,[4],3.97 µM (active)
same,outcome,[6],inactive
same,outcome,[13],inactive
same,outcome,[8],inactive
same,outcome,[9],inactive
same,outcome,[19],inactive
same,AC50,[10],20 µM (active)
same,outcome,[14],inactive
same,outcome,[11],inactive
same,outcome,[12],inactive
CCOP(=S)(OCC)OP(=S)(OCC)OCC,outcome,[1],inactive
same,outcome,[2],inactive
same,outcome,[3],inactive
same,outcome,[4],inactive
same,AC50,[13],35.6 µM (active)
same,outcome,[8],inactive
same,AC50,[9],36.8 µM (active)
same,AC50,[10],31.6 µM (active)
same,AC50,[14],25.8 µM (active)
same,AC50,[11],0.94 µM (active)
same,outcome,[20],inactive
same,outcome,[16],inactive
same,AC50,[17],50.2 µM (active)
CC(C)=CC1C(C(=O)OCc2cccc(Oc3ccccc3)c2)C1(C)C (configuration not stated),outcome,[1],inactive
same,outcome,[2],inactive
same,outcome,[3],inactive
same,outcome,[4],inactive
same,outcome,[5],inactive
same,outcome,[13],inactive
same,outcome,[8],inactive
same,outcome,[9],inactive
same,outcome,[19],inactive
same,outcome,[18],inactive
same,AC50,[10],20 µM (active)
same,AC50,[11],9.55 µM (active)
same,outcome,[20],inactive
same,outcome,[12],inactive
same,outcome,[17],inactive
